Experimental data as given in the supplement of paper PMC3545927.
Some of the results follow. No count for the full screen is at hand.

Biological target: furin, P09958
Assay: furin cleavage Z-score vs untreated control; higher = more cleavage, active = 3.5 or more, inactive = 1 or less, 8 variable residues between constant flanks
Summary of the method: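 In 50 mM HEPES pH 7.5 with CaCl2 and NaCl, purified furin was incubated with bead-anchored 8-mer peptide–cDNA fusions at 1:10 enzyme:substrate in 0.01 ml. Incubation times were 7.5, 15 and 30 min. DNA set free by cleavage was adapter-tagged by PCR and sequenced, with read counts taken as abundance. Log counts relative to furin-free reactions, after lowess adjustment and median absolute deviation scaling, form the cleavage Z-score.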

Chain of furin, P09958 (P09958 whole entry): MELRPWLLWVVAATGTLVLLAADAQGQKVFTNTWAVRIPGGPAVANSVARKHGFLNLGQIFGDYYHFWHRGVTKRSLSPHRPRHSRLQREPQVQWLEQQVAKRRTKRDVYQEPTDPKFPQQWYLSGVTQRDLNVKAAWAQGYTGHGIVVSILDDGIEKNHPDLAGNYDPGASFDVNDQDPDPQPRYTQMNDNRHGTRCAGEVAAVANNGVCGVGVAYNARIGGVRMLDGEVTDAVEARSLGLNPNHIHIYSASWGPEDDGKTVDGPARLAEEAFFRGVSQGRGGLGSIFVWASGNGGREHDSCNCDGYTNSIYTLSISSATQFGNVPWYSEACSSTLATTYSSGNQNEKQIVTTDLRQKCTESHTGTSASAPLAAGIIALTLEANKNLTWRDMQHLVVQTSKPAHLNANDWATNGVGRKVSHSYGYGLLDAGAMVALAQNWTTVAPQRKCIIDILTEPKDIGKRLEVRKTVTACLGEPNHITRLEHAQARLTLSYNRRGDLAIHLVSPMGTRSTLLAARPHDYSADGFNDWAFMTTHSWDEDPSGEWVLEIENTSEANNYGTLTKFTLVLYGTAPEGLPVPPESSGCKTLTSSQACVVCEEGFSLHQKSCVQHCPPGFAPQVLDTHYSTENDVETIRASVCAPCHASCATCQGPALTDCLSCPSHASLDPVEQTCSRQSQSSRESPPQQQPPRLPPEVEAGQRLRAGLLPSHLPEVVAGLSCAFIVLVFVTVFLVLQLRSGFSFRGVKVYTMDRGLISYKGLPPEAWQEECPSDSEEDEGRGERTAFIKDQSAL

Sequence	furin cleavage Z-score (7.5 min)	furin cleavage Z-score (15 min)	furin cleavage Z-score (30 min)
CATHRRQKRDAGNASASA [FS-1092]	3.98 (active)	2.56	2.3
CAISPRQKRDAGNASASA [FS-542]	12.4 (active)	12.3 (active)	9.21 (active)
CATSSRNARNAGNASASA [FS-571]	3.05	4.2 (active)	5.2 (active)
CATDSRTNRDAGNASASA [FS-1422]	-1.07 (inactive)	-0.239 (inactive)	1.78
CATSSEPAPSAGNASASA [HC1344]	-0.191 (inactive)	-1.38 (inactive)	-0.0397 (inactive)
CAGLRRRKRDAGNASASA [FS-930]	12.2 (active)	10.2 (active)	8.8 (active)
CATTPCSGDWAGNASASA [HC1911]	1.59	-1.02 (inactive)	0.621 (inactive)
CAEVGTSTWVAGNASASA [HC2196]	0.089 (inactive)	1.37	0.992 (inactive)
CAEVVTSTWSAGNASASA [HC2257]	0.148 (inactive)	-0.0297 (inactive)	0.967 (inactive)
CASTPCSEHLAGNASASA [HC2532]	1.63	0.136 (inactive)	-0.509 (inactive)
CAVEFLVQAWAGNASASA [HC1471]	-1.03 (inactive)	-0.538 (inactive)	0.302 (inactive)
CALEDNVTPIAGNASASA [HC1434]	-0.871 (inactive)	-0.336 (inactive)	-2.15 (inactive)
